The values that follow come from PubChem BioAssay (Tox21).

SMILES strings stand for the structures. Records with an inconclusive call do not appear. Where a call stands in place of a potency, no number is given. The source made the active and inactive calls. Calls come from the whole dose curve; as a rule, active = well fitted curve in the direction sought with a large enough effect in the repeat runs; inconclusive = weak or mixed curves; inactive = no such curve, though single readings can be large; an effect the other way counts as inactive or inconclusive.

System in the first test: not listed separately
As to the kind of experiment: qHTS assay to identify small molecule antagonists of the androgen receptor (AR) signaling pathway using the MDA cell line - cell viability counter screen (AID 743041; note: nearly all actives have a fitted effect of over 45% in size). Conditions: MDA-kb2 viability, CellTiter-Fluor, 16 h, cells co-treated with R1881 androgen agonist; series mostly up to 70.3 µM. In outline: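 qHTS viability read-out; MDA-kb2 AR-luc; R1881-stimulated; 16 h exposure at 37C, 0% CO2; CellTiter-Fluor, 30 min; fluorescence intensity.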
`Nc1c2c(nc3ccccc13)CCCC2O` (stereo unspecified): the Potency result is “inactive”.
In the case of `CC(C)c1cc2c(cc1S(=O)(=O)O)[C@@]1(C)CCC[C@@](C)(C(=O)O)[C@@H]1CC2`, the Potency entry is “inactive”.
The same measure, in the same setting: next, `C[N+](C)(C)CC(O)CC(=O)[O-]` (stereo unspecified): “inactive”.
Take `CCC=O`: the Potency entry is “inactive”.
In the case of `C=C1CC[C@H]2C[C@@H]1C2(C)C`, the Potency entry was “inactive”.
With `Cc1c(NC(C)C)c(=O)n(-c2ccccc2)n1C`, the Potency result is “inactive”.
Consider `NS(=O)(=O)c1ccc(C(=O)O)cc1`, for which the Potency entry was “inactive”.
Same read-out and setting: the same measure for `COC(=O)[C@@H](N)Cc1ccc(O)c(O)c1`: “inactive”; for `COc1nc(N)nc2c1ncn2[C@@H]1O[C@H](CO)[C@@H](O)[C@@H]1O`: “inactive”.
As for `CCOC(=O)C(=O)OCC`, the Potency result was “inactive”.
The same measure, in the same setting: the same measure for `CCCCCCOC(=O)CCCCC(=O)OCCCCCC`: “inactive”.
Still for that read-out and setting: the same measure for `O=C(O)Cc1ccc(CCNS(=O)(=O)c2ccc(Cl)cc2)cc1`: “inactive”.

The target of the next test is Androgen receptor (Homo sapiens) (UniProt P10275). As to the kind of experiment: qHTS assay to identify small molecule antagonists of the androgen receptor (AR) signaling pathway using the MDA cell line (AID 743042; note: nearly all actives have a fitted effect of over 55% in size). Conditions: MDA-kb2 AR-luc, MMTV luciferase, R1881 antagonist, 16 h; series mostly up to 70.3 µM. Put shortly: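 MDA-kb2 cells (human breast carcinoma, stably carrying an MMTV-luciferase reporter responsive to AR and GR) were plated at 3,000 cells/well and preincubated 5 hr at 37C, then given compound plus R1881 agonist for 16 h. ONE-Glo luminescence was read.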
Androgen receptor (Homo sapiens), sequence (P10275 whole entry, looked up): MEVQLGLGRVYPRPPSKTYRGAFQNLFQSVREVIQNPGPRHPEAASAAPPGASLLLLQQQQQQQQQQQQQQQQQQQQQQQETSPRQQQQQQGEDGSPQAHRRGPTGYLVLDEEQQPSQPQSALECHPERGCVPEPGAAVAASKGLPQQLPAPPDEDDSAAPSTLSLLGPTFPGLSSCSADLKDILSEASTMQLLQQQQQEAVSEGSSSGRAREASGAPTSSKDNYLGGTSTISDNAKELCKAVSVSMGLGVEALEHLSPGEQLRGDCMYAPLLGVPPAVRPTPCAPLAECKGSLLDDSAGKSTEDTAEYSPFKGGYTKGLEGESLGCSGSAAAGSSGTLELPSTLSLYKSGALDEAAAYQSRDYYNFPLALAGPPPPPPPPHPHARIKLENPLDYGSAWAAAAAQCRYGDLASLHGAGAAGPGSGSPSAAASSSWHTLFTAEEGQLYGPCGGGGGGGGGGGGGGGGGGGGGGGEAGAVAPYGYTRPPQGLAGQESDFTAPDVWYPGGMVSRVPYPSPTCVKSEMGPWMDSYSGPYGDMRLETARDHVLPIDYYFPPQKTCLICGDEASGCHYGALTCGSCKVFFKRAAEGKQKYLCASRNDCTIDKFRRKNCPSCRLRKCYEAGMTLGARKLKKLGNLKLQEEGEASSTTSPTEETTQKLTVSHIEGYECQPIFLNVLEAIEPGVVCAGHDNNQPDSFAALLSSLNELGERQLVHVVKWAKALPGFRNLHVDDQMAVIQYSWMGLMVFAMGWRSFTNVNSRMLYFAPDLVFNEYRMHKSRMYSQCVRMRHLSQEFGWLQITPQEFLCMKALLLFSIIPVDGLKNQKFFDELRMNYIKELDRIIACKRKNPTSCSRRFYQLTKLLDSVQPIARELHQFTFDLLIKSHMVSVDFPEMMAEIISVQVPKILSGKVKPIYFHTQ
Turning to `CC(=O)CC(C)C`, the Potency entry was “inactive”.
On the same count and under the same terms, the same measure for `O=C1CC2CC1C1CCCC21` (stereo unspecified): “inactive”; for `CCn1ccnc1CC1COc2ccccc2O1` (stereo unspecified): “inactive”.
The same measure, in the same setting: next, `C=C(C)CS(=O)(=O)O`: “inactive”.
The same measure, in the same setting: the same measure for `CN1CC(=O)NC1=N`: “inactive”.
For the compound `CCOc1ccc(C(=O)OCCN(CC)CC)cc1`, the Potency result is “inactive”.
For `CN1CCN(c2cc3c(cc2F)c(=O)c(C(=O)O)cn3-c2ccc(F)cc2)CC1`, the Potency result was “inactive”.
On the same count and under the same terms, next, `NS(=O)(=O)c1ccc(C(=O)O)cc1`: “inactive”.
Still for that read-out and setting: next, `COC(=O)[C@@H](N)Cc1ccc(O)c(O)c1`: “inactive”.
